In ChEMBL document CHEMBL3988442, “University of Dundee, Small-Polar-MMV Screening Library” (2021):
Among all 48,000 compounds or so, about 13,000 (27%) showed an effect of 50% or more. The list shows a part of the results.

system: Wolbachia pipientis; assay: Anti-Wolbachia Cell-Based Screen; assay type: functional; design: scale not given: in the data most compounds retested in dose-response had high values; conditions: 5 µM

SMILES	Percent Effect
CNC(=O)c1cccc(NC(=O)NC(C)c2cc(C)oc2C)c1C (stereo not drawn)	-16.36%
CC(=O)N1CCC(c2cccc(-c3cccc(C(=O)O)c3)n2)CC1	150.5%
CC(C)NC(=O)N1CCC2(CC1)COc1ccccc1S(=O)(=O)N(C)C2	105.4%
COc1ccc(-c2n[nH]cc2CN(C)Cc2nccn2C)c(F)c1	-1.077%
CCN1CC2(CCCCN2C(=O)c2ccsc2)CC1=O (stereo not drawn)	92.4%
Cc1noc([C@@H]2C[C@H]3CN(Cc4scnc4C)C[C@H]3O2)n1.O=C(O)C(F)(F)F	-4.188%
O=C(CCNS(=O)(=O)c1cccnc1)N1CCCCC1	-5.593%
O=C(NC1CCNCC1)C1(N2CCCCC2)Cc2ccccc2C1	123.6%
Cn1ncnc1NCc1ccccc1Cl	98%
O=C(c1ccccn1)N1CCCC(c2nccn2CC2CCC2)C1 (stereo not drawn)	7.496%
CCCN(Cc1cccnc1)C1CC(C)(C)NC(C)(C)C1.O=C(O)CC(O)(CC(=O)O)C(=O)O	90.76%
O=c1ccc(-n2ccnc2)nn1CCNS(=O)(=O)c1ccc(F)c(Cl)c1	15.65%
O=C(c1ccno1)N1CCC2(CC(=O)N(c3ccc4c(c3)OCO4)C2)C1 (stereo not drawn)	-9.598%
CCc1cnc(N2CC[C@@H]3CN(C(C)=O)CCO[C@@H]3C2)nc1	6.886%
c1cc(C2CCN(Cc3nc(-c4ccsc4)no3)CC2)[nH]n1	-22.06%
COC(=O)C(NC(=O)C(C)C)c1cc(F)ccc1F (stereo not drawn)	-7.207%
CCOCCNC(=O)CCC1CCCO1 (stereo not drawn)	-23.31%
CN1CCN(C(=O)c2n[nH]c3c2CCN(Cc2nccs2)C3)CC1	-5.603%
CN1CCC(NC(=O)Nc2ccc(Cl)c(F)c2)C1=O (stereo not drawn)	7.915%
NC(=O)NC(=O)CCN1CCN(CC2CC2)c2ccccc21	-1.129%
COc1c(C2CCCN2C(=O)c2cscn2)c(C)nn1C (stereo not drawn)	88.43%
O=C(Cc1cn2ccsc2n1)N1CCOCC(O)(CN2CCCC2)C1 (stereo not drawn)	4.067%
Cn1ccc(C(=O)N2CCCC(n3cncn3)C2)cc1=O (stereo not drawn)	3.949%
Cc1nn(CCO)c(C)c1CNC1CCC(C)(C)c2ccccc21 (stereo not drawn)	-8.145%
CC(Sc1nnnn1C1CCOCC1)C(=O)NC1CCCCC1 (stereo not drawn)	-2.14%
O=C(O)C(F)(F)F.O=C1NC(c2ccccc2)=N[C@@]12CC[C@@H]1CN(Cc3ccccc3)C[C@@H]12	4.255%
CNC(=O)CC1CCN(C(=O)NCC2(c3ccccc3F)CC2)CC1	17.39%

SMILES	Percent Effect
CNc1cccc(C2CCCN(C(=O)c3coc(C)n3)C2)n1 (stereo not drawn)	115.1%
Cc1ccn(-c2ccccc2NCc2cscn2)n1	-9.752%
CC[C@H](Nc1nc(C(C)C)nc2c1cnn2C)c1ccccc1	-13.66%
COC(=O)c1ccc2c(-c3ccnc(NCCO)n3)c[nH]c2c1	85.03%
O=C(c1ccoc1)N1CCC(NCc2ccccc2-n2ccnc2)CC1	2.985%
CC(C(=O)N(C)Cc1ccco1)n1cncn1 (stereo not drawn)	14.16%
CCNC(=O)N1C[C@@H]2OCC(=O)N(C)[C@@H]2C1	-7.352%
CCS(=O)(=O)NCCNc1c(C#N)cnc2c(F)cc(F)cc12	9.088%
Cn1nc(Br)c2c(=O)n(CCc3ccccc3)cnc21	-21.91%
FC(F)c1nnc2ccc(N3CCC4(CCCCC4)C3)nn12	-13.07%
CN(C)[C@H]1CCCCN(Cc2ccccc2Cn2cccn2)C1	11.28%
COCCOC(=O)N1CCn2nc(CN(C)Cc3nccs3)cc2C1	91.56%
Cc1ccc(F)cc1C(=O)N1C[C@@H](CN2CCOCC2)[C@@H](CO)C1	-1.252%
CCC(NC(=O)c1cc(NC(C)=O)ccc1Cl)c1cc(C)ccn1 (stereo not drawn)	-8.351%
CCC(CC)c1cc(CNC(=O)N2CCC(n3cncn3)CC2)on1	-7.222%
Cc1cc(C)c2ncn(CCOCCO)c(=O)c2c1	-8.527%
CC(C)c1n[nH]c(C2CN(CC(=O)N(C)Cc3ccco3)CCO2)n1 (stereo not drawn)	-2.203%
O=S1(=O)NCC2(CCCN(Cc3ccccn3)C2)Oc2ncccc21 (stereo not drawn)	140.3%
COc1cccc(CN(C)C(=O)CN2CCN(c3nccn3C)CC2)c1	6.217%
CCc1ncc2c(n1)CN(CC(=O)Nc1ccc(Cl)cn1)CC2	-11.22%
CCn1nc(CC(C)C)cc1C(=O)NCCCN1CCOCC1	125.1%
CCC(=O)N1CCC(c2ncncc2C)CC1	105.8%
CCc1ccc(S(=O)(=O)N2CCCC3(CCCN3S(C)(=O)=O)C2)cc1 (stereo not drawn)	114.6%
Cc1ccccc1C(=O)N1Cc2c(Cn3ccnc3)nn(C)c2C1.O=C(O)C(F)(F)F	-9.207%
CO[C@@H]1CN(c2ccccc2)S(=O)(=O)[C@@]12CCN(C(=O)N(C)C)C2	88.6%
CCn1cnnc1CCNC(=O)c1ccc(F)c(Br)c1	-6.891%
